# Data as given in the supplement of paper PMC6522484.
# Values joined by “and” are separate entries in the source; they are usually repeats but may differ in a detail not shown here. Identical values can stand only once. ± gives the standard deviation of the averaged measurements.
# Legend:
# DLD1 [1] = test: cell viability (CellTiter-Glo) relative to plate median (fraction of plate median); higher = more viable cells; conditions: 5 µM; treatment time 24 h; reporter: 7TFP
# Procedure, shortened: (§1)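 Stable lentiviral TCF/Wnt firefly luciferase reporters (7TFP or TCF4/Wnt) were present in the colorectal cancer cell lines used. These cells received library compounds at a final 5 µM for 24 h, and parallel plates were read for firefly luciferase or CellTiterGlo luminescence. Each well was normalised to the plate median, and the value reported is the mean of two independent replicates.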
# HCT116 = test: as above; conditions: 5 µM; treatment time 24 h; reporter: TCF4/Wnt
# Procedure, shortened: as §1
# SW480 [2] = test: as above; conditions: 5 µM; treatment time 24 h; reporter: 7TFP
# Procedure, shortened: as §1
# DLD1 [3] = test: TCF/Wnt firefly luciferase reporter signal relative to plate median (fraction of plate median); higher = higher Wnt reporter signal; conditions: 5 µM; treatment time 24 h; reporter: 7TFP
# Procedure, shortened: as §1
# SW480 [4] = test: as above; conditions: 5 µM; treatment time 24 h; reporter: 7TFP
# Procedure, shortened: as §1
Compound,cell viability (DLD1 [1]),cell viability (HCT116),cell viability (SW480 [2]),TCF/Wnt firefly luciferase reporter signal (DLD1 [3]),TCF/Wnt firefly luciferase reporter signal (SW480 [4])
CC(=O)O[C@H]1CC[C@]2(C)C3=CC(=O)[C@@]4(C)C(C[C@@H]5OC6(OCC(C)CC6Br)[C@@H](C)[C@@H]54)C3CC[C@H]2C1 (stereo partly drawn) [3beta-ACETOXY-23-BROMO-ISOALLOSPIROST-9 (11)-ENE-12-ONE],1.04 ± 0.042,1.11 ± 0.092,1.03 ± 0.05,1.12 ± 0.099,1.1 ± 0.035
O=C1OC(=O)[C@H]2[C@@H]1[C@@H]1CC[C@H]2O1,0.9975 ± 0.0035,0.867 ± 0.079,0.949 ± 0.0085,1.06 ± 0.13,0.892 ± 0.02
FC(F)(F)c1ccccc1-n1ccnc1,1.02 ± 0.04,1.01 ± 0.017,1 ± 0.026,1.03 ± 0.064,0.912 ± 0.14
C/N=C(/NC#N)NCCSCc1csc(NC(=N)N)n1,1 ± 0.068,0.975 ± 0.078,1.01 ± 0.014,1.12 ± 0.021,1.11 ± 0.064
O=C1C(O)=C(O)C(=O)C(O)=C1O,0.96 ± 0.03,0.997 ± 0.1,0.944 ± 0.015,0.829 ± 0.011,0.822 ± 0.056
O=c1cc[nH]c(=S)[nH]1,1.03 ± 0.073,1.04 ± 0.061,0.956 ± 0.076,1.03 ± 0.014,1.02 ± 0.028
COc1ccc2c(c1)c(CC(=O)O)c(C)n2C(=O)c1ccc(Cl)cc1,1.01 ± 0.016,0.785 ± 0.33,1.03 ± 0.028,1.08 ± 0.014,1.1 ± 0.014
CCCCC[C@H](CC(=O)NO)C(=O)N[C@H](C(=O)N1CCC[C@H]1CO)C(C)C,0.951 ± 0.0042,0.932 ± 0.057,0.9655 ± 0.00071,1 ± 0.05,1.16 ± 0.035
NC(=O)c1cnccn1,0.988 ± 0.045,0.9595 ± 0.0035,1.02 ± 0.05,1.02 ± 0.13,0.942 ± 0.083
CCCCCC[C@H]1CC[C@@](O)([C@@](C)(O)C(=O)N[C@@H]2C(=O)N3NCCC[C@@H]3C(=O)N(O)[C@@H](COC)C(=O)NCC(=O)N3NCCC[C@H]3C(=O)N(O)[C@H](C)C(=O)O[C@H]2C)OC1C (stereo not given in full) [Diperamycin],1.15 ± 0.099,1.23 ± 0.035,1.11 ± 0.099,1.06 ± 0.11,0.926 ± 0.0014
O=c1ccn([C@@H]2O[C@H](COP(=O)(O)OP(=O)(O)OP(=O)(O)O)[C@@H](O)[C@H]2O)c(=O)[nH]1,0.986 ± 0.091,0.89 ± 0.016,1.04 ± 0.064,0.921 ± 0.27,0.958 ± 0.14
COc1ccc(-c2cc(=O)c3c(O)c(OC)c(OC)c(OC)c3o2)cc1OC,1.07 ± 0.085,1.19 ± 0.11,1.15 ± 0.18,0.964 ± 0.065,0.967 ± 0.2
CCOC(=O)c1ncn2c1CN(C)C(=O)c1cc(F)ccc1-2,0.944 ± 0.045,1.03,0.952 ± 0.025,0.996 ± 0.02,0.993 ± 0.0099
C[C@]12C=CC(=O)C=C1CC[C@@H]1[C@@H]2[C@@H](O)C[C@@]2(C)[C@H]1CC[C@]2(O)C(=O)CO,1.01 ± 0.014,1.09 ± 0.035,1.04 ± 0.069,1.03 ± 0.035,1.04 ± 0.088
COc1cc(NS(C)(=O)=O)ccc1Nc1c2ccccc2nc2ccccc12,1.11 ± 0.14,0.83 ± 0.09,1.03 ± 0.035,0.973 ± 0.053,0.841 ± 0.11
COc1cc2ccc(=O)oc2c(O)c1O,0.945 ± 0.077,0.908 ± 0.061,0.966 ± 0.062,1.04 ± 0.042,0.9995 ± 0.00071
CCCCCC/C=C\CCCCCCCc1cccc(O)c1C(=O)O,1.05 ± 0.14,1.08 ± 0.028,1.05 ± 0.042,0.985 ± 0.14,0.996 ± 0.021
CC(C)NCC(O)c1cc(O)cc(O)c1 (stereo not given),0.999 ± 0.03,0.954 ± 0.06,0.976 ± 0.048,0.914 ± 0.11,0.987 ± 0.018
O=C(O)c1cc(=O)c2cccc(O)c2[nH]1,0.932 ± 0.077,1.07 ± 0.1,0.946 ± 0.016,1.19 ± 0.014,1.15 ± 0.021
CC(=O)OC[C@@]1(O)C[C@@]23CC[C@@H]4c5ccoc5CC[C@@]4(C)[C@@H]2CC[C@@H]1C3,1.02 ± 0.028,1.05 ± 0.042,1.02,1.08 ± 0.16,1.16 ± 0.057
CN1CCC(OC(c2ccccc2)c2ccccc2)CC1,0.969 ± 0.044,1.02 ± 0.014,0.979 ± 0.024,1.12 ± 0.13,1.16 ± 0.092
CC(CCc1ccc(O)cc1)NCCc1ccc(O)c(O)c1 (stereo not given),1.01 ± 0.018,1.06 ± 0.18,1 ± 0.037,0.928 ± 0.058,1.02 ± 0.088
CC1(C)CC[C@]2(C(=O)O)[C@H](O)C[C@]3(C)C(=CC[C@@H]4[C@@]5(C)CC[C@H](O)C(C)(C)[C@@H]5CC[C@]43C)[C@H]2C1,0.9085 ± 0.0035,0.94 ± 0.16,0.9525 ± 0.0092,0.919 ± 0.033,0.999 ± 0.016
COC(=O)[C@@H]1OC(=O)[C@H]2O[C@@]23[C@@]1(C)CCC1[C@@]2(C)CCC(=O)C(C)(C)C2C[C@@H](OC(C)=O)[C@]13C (stereo not given in full),0.995 ± 0.078,1.1 ± 0.085,1.01 ± 0.034,0.994 ± 0.037,0.967 ± 0.038
NC12CC3CC(CC(C3)C1)C2,0.979 ± 0.028,0.944 ± 0.058,1.04 ± 0.021,0.908 ± 0.34,1.025 ± 0.0071
CN(C)CC[C@@H](c1ccc(Cl)cc1)c1ccccn1,1.01 and 0.901,0.96 and 1.04,0.968 and 1.01,0.862 and 1.08,0.778 and 1.05
CCCCCCCCCc1ccc(OCCOCCOCCOCCOCCOCCOCCOCCOCCO)cc1,0.985 ± 0.064,0.947 ± 0.036,0.998 ± 0.032,1 ± 0.18,0.904 ± 0.088
CN1CCOC(c2ccccc2)c2ccccc2C1 (stereo not given),0.915 ± 0.048,0.997 ± 0.1,1 ± 0.014,0.9875 ± 0.0035,0.883 ± 0.12
